The list is not random: actives were taken first. Their share in the collection is about 11%.
VP16 counter = VP16 counterscreen qHTS for inhibitors of ROR gamma transcriptional activity; Drosophila S2 Gal4-VP16 UAS-luciferase, luminescence, 20 h; 3.5% of 310,000 active; Potency, µM (titrated, usually from 53.6 µM), actives largely listed as inhibitors;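 further: Gal4-VP16 expression switched on by copper sulfate through the metallothionein promoter; nearly all actives have a fitted effect of over 50% in size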
IL-1B inflam inh = qHTS for Inhibitors of Inflammasome Signaling: IL-1-beta AlphaLISA Primary Screen; THP-1 LPS/ATP IL-1B secretion, AlphaLISA, 16 h; stronger effect = lower value; activity change, % at 57.5 µM; 4.7% of 360,000 active; in the data active means activity change below about -50%; inconclusive means mostly about -30% to -49%
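THP-1 cells pretreated 1 hr with compounds (up to 57.5 uM final), then stimulated with LPS (250 ng/mL final) plus ATP (1.25 mM final); secreted IL-1B measured by AlphaLISA after 16 hr, decreased signal indicating inhibition.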
SW480 rerep = A quantitative high throughput screen for small molecules that induce DNA re-replication in SW480 colon adenocarcinoma cells. SW480 DNA re-replication, Hoechst DNA content imaging, 48 h. Potency, µM (series often up to 46.1 µM), actives largely listed as activators. 1.8% of 340,000 active. AID 624297, 2012; further: nearly all actives have a fitted effect of over 55% in size
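Image-based DNA-content assay: after two days of treatment, nuclei were labelled with the DNA dye Hoechst and imaged, and hits were compounds raising the count of nuclei showing high fluorescence intensity.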
MCF10A rereplic = A quantitative high throughput screen for small molecules that induce DNA re-replication in MCF 10a normal breast cells; MCF 10A DNA re-replication, Hoechst nuclear intensity, 48 h; Potency, µM (top dose mostly 46.1 µM), actives largely listed as activators; 2.9% of 350,000 active; AID 624296, 2012; further: nearly all actives have a fitted effect of over 50% in size
RORg inh = qHTS for inhibitors of ROR gamma transcriptional activity; Nuclear receptor ROR-gamma (Mus musculus), P51450; Drosophila S2 Gal4-RORgamma UAS-luciferase reporter, 20 h; Potency, µM (top dose mostly 53.6 µM), actives largely listed as inhibitors; 5.4% of 310,000 active; AID 2551, 2010; further: nearly all actives have a fitted effect of over 60% in size
Target sequence (P51450 whole entry, looked up, the tested form may be a part): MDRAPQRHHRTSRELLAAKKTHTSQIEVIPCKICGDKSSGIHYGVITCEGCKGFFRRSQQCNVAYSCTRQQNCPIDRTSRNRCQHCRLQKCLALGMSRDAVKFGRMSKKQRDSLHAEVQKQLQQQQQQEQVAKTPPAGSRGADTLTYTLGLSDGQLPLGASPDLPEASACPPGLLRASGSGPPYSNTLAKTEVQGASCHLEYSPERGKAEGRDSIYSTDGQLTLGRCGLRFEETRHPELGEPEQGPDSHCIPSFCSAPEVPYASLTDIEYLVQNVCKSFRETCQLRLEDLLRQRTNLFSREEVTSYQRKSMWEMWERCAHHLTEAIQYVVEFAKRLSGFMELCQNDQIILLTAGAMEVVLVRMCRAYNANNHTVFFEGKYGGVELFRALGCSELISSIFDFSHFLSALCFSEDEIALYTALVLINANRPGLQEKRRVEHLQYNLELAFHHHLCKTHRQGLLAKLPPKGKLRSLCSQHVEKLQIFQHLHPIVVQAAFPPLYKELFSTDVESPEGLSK
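Luciferase reporter read in Schneider cells carrying Gal4-RORγ (mouse) and UAS-Photinus luciferase; cells given compound 1 h before 700 uM copper sulfate induction, then incubated 20 h at ambient temperature.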
Large screens that a line does not name were inactive. Unless noted, the call rests on the fitted dose curve; in most records, active means well fitted curve in the direction sought with a large enough effect; inconclusive means small, poorly fitted or top-dose-only effect, or another doubt; inactive means no such curve, though single readings can be large; an effect the other way counts as inactive or inconclusive.

COc1cc(/C(C)=C/c2ccccc2)c2c(c1)oc1ccccc12	none (no result: IL-1B inflam inh, SW480 rerep, MCF10A rereplic)
O=C1C(=O)N(CCN2CCOCC2)C(c2ccncc2)/C1=C(/O)c1ccc2c(c1)OCO2 (stereo unspecified)	none
N#Cc1c(NCCCO)nc(-c2ccco2)c2c1CCCC2	VP16 counter inconclusive, SW480 rerep 5.8µM, MCF10A rereplic 18µM, RORg inh inconclusive
CCOc1ccccc1C1C(C(=O)OC)=C(N)OC2=C1C(=O)CCC2 (stereo unspecified)	none
Cc1cccc(CN2CCN(C3CN(Cc4cn(Cc5ccccc5)nn4)S(=O)(=O)C3)CC2)c1 (stereo unspecified)	none (no result: VP16 counter, SW480 rerep, MCF10A rereplic, RORg inh)
COCCNC(=O)C1(C(F)(F)F)C/C(=C\CCO)CCCO1 (stereo unspecified)	none (no result: IL-1B inflam inh, SW480 rerep, MCF10A rereplic)
COC(=O)c1c(C)[nH]c(C(=O)OCc2csc(CC(=O)Nc3ccccc3C)n2)c1C	none (no result: VP16 counter, RORg inh)
Cn1c(=S)[nH]c2c(c1=O)C(C)(C)Cc1ccccc1-2	VP16 counter inconclusive
Cc1ccc(-c2cc(C(=O)N/N=C/c3cccnc3)n[nH]2)o1	none
CN(C)c1cccc(C(=O)OCc2cc(=O)oc3cc(O)ccc23)c1	VP16 counter inconclusive, SW480 rerep inconclusive, MCF10A rereplic inconclusive, RORg inh 8.91µM
CCOC(=O)c1ccc(NC(=S)N(CCCN2CCCC(C)C2)Cc2ccco2)cc1 (stereo unspecified)	none
Clc1ccc2c(N/N=C/c3ccc(Br)cc3)ccnc2c1	VP16 counter 7.1µM, IL-1B inflam inh -98, SW480 rerep 18µM, MCF10A rereplic 2.6µM, RORg inh 6.3µM
CCC1(c2ccccc2)NC(=O)N(CC(=O)Nc2ccc3c(C)cc(=O)oc3c2)C1=O (stereo unspecified)	none (no result: VP16 counter, RORg inh)
CC(N)c1csc(NC(=O)c2cc(C(C)(C)C)nn2Cc2ccccc2)n1 (stereo unspecified)	IL-1B inflam inh -55 (no result: VP16 counter, SW480 rerep, MCF10A rereplic, RORg inh)
O=C(N/N=C/c1cccc(C(F)(F)F)c1)c1ccccc1O	VP16 counter inconclusive, RORg inh 10µM
Cc1cccc(C)c1OCC(=O)N1CCc2ccccc2C1	IL-1B inflam inh -81.9
COc1ccc(OC)c(NC(=S)NN2CCOCC2)c1	RORg inh 28µM
O=C1[C@H](Cc2ccccc2)NCC=CC[C@H](c2ccc(Cl)cc2)N1Cc1ccc(Cl)cc1	IL-1B inflam inh -65.5 (no result: VP16 counter, RORg inh)
Cn1cccc1/C=C1\CC(C(C)(C)C)C/C(=C\c2cccn2C)C1=O (stereo unspecified)	VP16 counter 5µM, SW480 rerep inconclusive, MCF10A rereplic 3.7µM, RORg inh inconclusive
CC(N)c1csc(Nc2nncc3ccccc23)n1 (stereo unspecified)	IL-1B inflam inh -70 (no result: VP16 counter, SW480 rerep, MCF10A rereplic, RORg inh)
CCOc1ccccc1N=C1SCC(C)N1C(=O)C1CCN(c2ncnc3sc(C)c(C)c23)CC1 (stereo unspecified)	none (no result: VP16 counter, RORg inh)
COC(=O)c1c(NC(=O)C2CCCCC2)sc2c1CCN(C(C)C)C2	none
S=c1nc(-c2csc3c2CCCC3)[nH][nH]1	VP16 counter 11µM, RORg inh 4µM
COc1ccc(NC(=O)COc2cccc(-n3cnnn3)c2)cc1Cl	SW480 rerep 6.51µM (no result: VP16 counter, RORg inh)
N=c1ccn2c(n1)O[C@@H]1[C@H](O)[C@H](CO)O[C@@H]12	none (no result: IL-1B inflam inh, SW480 rerep, MCF10A rereplic)
S=c1[nH]nc(COc2cccc(Cl)c2)n1Cc1ccccc1	VP16 counter inconclusive, RORg inh 1.4µM
CCCC(=O)NC(c1ccc(N(C)C)cc1)c1ccc2cccnc2c1O (stereo unspecified)	VP16 counter 2.82µM, SW480 rerep inconclusive, MCF10A rereplic inconclusive, RORg inh 2.51µM
Cc1ccccc1-n1nc2c(c1NC(=O)C(C)(C)C)CS(=O)(=O)C2	none
CC(c1n[nH]c(=S)n1Cc1ccccc1)N(C)C (stereo unspecified)	VP16 counter inconclusive, RORg inh 1.78µM
O=c1c(O)c(-c2ccc(O)c(O)c2)oc2ccccc12	RORg inh inconclusive (no result: IL-1B inflam inh, SW480 rerep, MCF10A rereplic)
C/C=C(/C)C(=O)OC1C(OC(C)=O)[C@@]2(CO)C(O)C[C@@]3(C)C(=CCC4[C@@]5(C)CCC(OC6OC(C(=O)O)[C@@H](O[C@@H]7OC(CO)C(O)C(O)C7O)C(O)[C@H]6O[C@@H]6OC(CO)C(O)C(O)C6O)[C@](C)(CO)C5CC[C@@]43C)C2CC1(C)C (stereo partly specified)	none (no result: IL-1B inflam inh, SW480 rerep, MCF10A rereplic)
CC(CN(C)Cc1ccccc1)OC(=O)c1ccc(F)cc1 (stereo unspecified)	none
CC(Sc1nnc(CN2CCCC2)n1Cc1ccccc1)C(=O)Nc1ccc(F)cc1Cl (stereo unspecified)	IL-1B inflam inh inconclusive, SW480 rerep 3.66µM, MCF10A rereplic inconclusive (no result: VP16 counter, RORg inh)
CC(/C=N/n1c(C2CCCCC2)n[nH]c1=S)=C\c1ccccc1	VP16 counter 10µM, IL-1B inflam inh inconclusive, SW480 rerep inconclusive, MCF10A rereplic 21µM, RORg inh 3.5µM
CCN(C(=O)c1ccc(NC(=O)C2CCCCC2C(=O)O)cc1)c1ccccc1 (stereo unspecified)	none (no result: VP16 counter, SW480 rerep, MCF10A rereplic, RORg inh)
O=C1N[C@H](Cc2ccccc2)COC(=O)[C@@H](Cc2ccc(F)cc2)C/C=C\C[C@H]1CC(=O)N(CCO)Cc1ccccc1	IL-1B inflam inh -59 (no result: VP16 counter, RORg inh)
O=C(c1[nH]nc2c1CCc1ccccc1-2)N1CCN(Cc2ccc3c(c2)OCO3)CC1	IL-1B inflam inh -79, RORg inh inconclusive
Cc1cc(C)nc(NC(=O)c2cc([N+](=O)[O-])cc([N+](=O)[O-])c2)n1	MCF10A rereplic inconclusive
CC(C)c1ccc(N2C(=O)CC(Sc3nc4ccccc4o3)C2=O)cc1 (stereo unspecified)	VP16 counter 4µM, SW480 rerep inconclusive, MCF10A rereplic inconclusive, RORg inh 5µM
CCc1ccc(NC(=S)NC2CC3CCCC(C2)N3Cc2ccccc2)cc1 (stereo unspecified)	VP16 counter 4.5µM, MCF10A rereplic inconclusive, RORg inh 7.1µM
COc1ccc(NC(=O)c2cc(-c3ccccc3)on2)cc1	none
COc1cccc2oc3ccc(C#CC4(N)CCCCC4)cc3c(=O)c12	VP16 counter inconclusive, IL-1B inflam inh -97, SW480 rerep inconclusive, MCF10A rereplic inconclusive, RORg inh inconclusive
COc1ccc2nc(NC(=O)c3ccc4ncsc4c3)sc2c1	SW480 rerep inconclusive, MCF10A rereplic 15µM
COc1cccc(NC(=O)CN(C)C(=O)c2ccccc2-c2nc3ccccc3s2)c1	MCF10A rereplic inconclusive (no result: VP16 counter, RORg inh)
Cn1cnc([N+](=O)[O-])c1Oc1ccc2ccccc2c1	VP16 counter inconclusive, IL-1B inflam inh -103, SW480 rerep 6.5µM, MCF10A rereplic 4.1µM
CCC(C)[C@H](N)C(=O)N[C@H]1CCC2C3CC=C4C[C@@H](O)CC[C@]4(C)C3CC[C@@]21C (stereo partly specified)	IL-1B inflam inh -111 (no result: VP16 counter, SW480 rerep, MCF10A rereplic, RORg inh)
O=c1oc(CCCO)cc2ccc(/C=C/c3cccc([N+](=O)[O-])c3)cc12	none (no result: VP16 counter, RORg inh)
COc1ccc(NC(=S)NC(=O)Cc2ccccc2)cc1	VP16 counter 7.1µM, RORg inh 8.9µM
CC(C)c1ccc(N=c2c([N+](=O)[O-])nn(-c3ccc4c(c3)OCCO4)n2O)cc1	VP16 counter inconclusive, IL-1B inflam inh inconclusive, RORg inh inconclusive
O=C(NCC(c1ccco1)N1CCCC1)c1ccccc1Sc1ccc(C(F)(F)F)cc1[N+](=O)[O-] (stereo unspecified)	IL-1B inflam inh -75.5 (no result: VP16 counter, RORg inh)
COc1ccc2cc1Oc1ccc(cc1)CC1c3c(cc(OC)c4c3Oc3cc5c(cc3O4)CCNC5C2)CCN1C (stereo unspecified)	VP16 counter 7.1µM, MCF10A rereplic inconclusive, RORg inh 4.5µM
CC(C)C(=O)NNc1ccccc1	none
Cn1c(CNC(=O)CNC(=O)c2ccc(F)cc2)cc(=O)n(C)c1=O	none
C/C(=N/NC(=S)Nc1cccc(C)c1)c1cccc([N+](=O)[O-])c1	VP16 counter 10µM, RORg inh 2.82µM
Cc1ccccc1-c1ccc(/C=C2/SC(N3CCOCC3)=NC2=O)o1	IL-1B inflam inh -76, SW480 rerep inconclusive, MCF10A rereplic 16µM
Cc1cc(O)cc(O[C@H]2OC(CO)[C@H](O)[C@@H](O)[C@H]2O)c1 (stereo partly specified)	none

Source: PubChem (National Center for Advancing Translational Sciences (NCATS))
